Experimental findings from PubChem BioAssay (NCI) are described below.

Experiment [1] in a line: NCI Yeast Anticancer Drug Screen. Data for the rad50 strain (AID 155).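 Also: 0% = growth of vehicle-only cultures of the same strain.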 The settings on record: S. cerevisiae rad50 strain growth inhibition, hits give high values. A digest of the protocol:
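Yeast carrying a defined DNA repair defect were exposed to test compounds, and growth was compared with vehicle-treated controls to give percent inhibition.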

Experiment [2] can be described thus: NCI Yeast Anticancer Drug Screen. Data for the mec2-1 strain (AID 157). The settings on record: S. cerevisiae mec2-1 strain, hits give high values. The method in brief:
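Using mec2-1 yeast: add compound, measure growth, express inhibition versus vehicle-treated cultures.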

Experiment [3] can be described thus: NCI Yeast Anticancer Drug Screen. Data for the sgs1 mgt1 strain (AID 161).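 Also: 0% = growth of cultures given vehicle only.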 The settings on record: S. cerevisiae sgs1 mgt1 strain, hits give high values. A digest of the protocol:
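Compounds are added to genetically altered yeast, and growth is compared with cultures given vehicle alone to give percent inhibition.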

A short description of experiment [4]: NCI Yeast Anticancer Drug Screen. Data for the cln2 rad14 strain (AID 165).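 Also: 0% = growth equal to vehicle treated cultures.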 The settings on record: S. cerevisiae cln2 rad14 strain, hits give high values. The method in brief: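 Yeast strain cln2 rad14, bearing defects in cell cycle control and DNA repair, serves as the test system; values reflect growth inhibition compared with vehicle.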
Experiment [5] is described as follows: NCI Yeast Anticancer Drug Screen. Data for the bub3 strain (AID 167). The note with it: S. cerevisiae bub3 mutant strain, hits give high values. A digest of the protocol: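 Compounds were applied to a genetically altered yeast strain carrying a cell-cycle control defect. Growth inhibition was scored against vehicle-treated controls.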
Experiment [6] is described as follows: NCI Yeast Anticancer Drug Screen. Data for the mlh1 rad18 strain (AID 175). The note with it: S. cerevisiae mlh1 rad18 strain growth inhibition, hits give high values. A digest of the protocol:
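Steps: expose repair-defective yeast to compound; measure growth; express inhibition against vehicle-treated controls.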

Where [7] appears, read: at 5.0 µM (retest, dose inferred, filed as 0.5).
Where [8] appears, read: at 50.0 µM (retest, dose inferred, filed as 5.0).

Compounds without any hit were thinned out: in the full panel of roughly 79,000, 15% have a hit. A number with no mark means an inactive call. Calls of active or inactive are those of the source. Rule as the data show it: active = growth inhibition above about 70%; inactive = the rest.

As to `O=C(O)c1nc2cc(C(F)(F)F)ccc2nc1Nc1ccc(Cl)c(Cl)c1`, the growth inhibition is 23% in experiment [1] (setting [7]); 77% (active) in experiment [1] (setting [8]); 86% (active) in experiment [1] (at 50.0 µM); 19% in experiment [2] (setting [7]); 90% (active) in experiment [2] (setting [8]); 80.3% (active) in experiment [2] (at 50.0 µM). The growth inhibition in experiment [3] (setting [7]) is -16%; in experiment [3] (setting [8]), 52%; in experiment [3] (at 50.0 µM) it was 48.8%; in experiment [4] (setting [7]), -7%; in experiment [4] (setting [8]) it was 85% (active); in experiment [4] (at 50.0 µM) it was 76.5% (active). For the same compound, the growth inhibition in experiment [5] (setting [7]) is 16%; in experiment [5] (setting [8]), 64%; in experiment [5] (at 50.0 µM) it was 55.1%; in experiment [6] (setting [7]), 19%; in experiment [6] (setting [8]) it was 87% (active); in experiment [6] (at 50.0 µM), 79.1% (active).

For the compound `CCCCCCCCCCN1Cc2ccccc2C1`, the growth inhibition in experiment [1] (setting [7]) is 77% (active); in experiment [1] (setting [8]), 99% (active); in experiment [1] (at 50.0 µM), 99% (active); in experiment [2] (setting [7]), 68%; in experiment [2] (setting [8]), 99% (active); in experiment [2] (at 50.0 µM), 97.9% (active). Moreover, the growth inhibition in experiment [3] (setting [7]) was 87% (active); in experiment [3] (setting [8]), 99% (active); in experiment [3] (at 50.0 µM) it was 99% (active); in experiment [4] (setting [7]), 68%; in experiment [4] (setting [8]) it was 99% (active); in experiment [4] (at 50.0 µM), 97.5% (active). Besides, the growth inhibition in experiment [5] (setting [7]) was 85% (active); in experiment [5] (setting [8]) it was 99% (active); in experiment [5] (at 50.0 µM) it was 98% (active); in experiment [6] (setting [7]), 68%; in experiment [6] (setting [8]), 99% (active); in experiment [6] (at 50.0 µM) it was 99.3% (active).

In the case of `NNc1c(Cl)cc(Cl)cc1Cl`, the growth inhibition in experiment [1] (setting [7]) is 44%; in experiment [1] (setting [8]), 93% (active); in experiment [1] (at 50.0 µM), 98.2% (active); in experiment [2] (setting [7]), -16%; in experiment [2] (setting [8]), 97% (active); in experiment [2] (at 50.0 µM), 98.9% (active). In addition, the growth inhibition is 12% in experiment [3] (setting [7]); 94% (active) in experiment [3] (setting [8]); 99.7% (active) in experiment [3] (at 50.0 µM); 21% in experiment [4] (setting [7]); 43% in experiment [4] (setting [8]); 97.8% (active) in experiment [4] (at 50.0 µM). The growth inhibition in experiment [5] (setting [7]) is 67%; in experiment [5] (setting [8]), 93% (active); in experiment [5] (at 50.0 µM) it was 99.2% (active); in experiment [6] (setting [7]), 51%; in experiment [6] (setting [8]), 97% (active); in experiment [6] (at 50.0 µM), 99.7% (active).

As to `N#CC(C#N)=C1C(Br)=CCc2ccccc21`, the growth inhibition in experiment [1] (setting [7]) was 100% (active); in experiment [1] (setting [8]), 99% (active); in experiment [1] (at 50.0 µM) it was 99.2% (active); in experiment [2] (setting [7]), 100% (active); in experiment [2] (setting [8]) it was 100% (active); in experiment [2] (at 50.0 µM), 99.3% (active). Also, the growth inhibition is 100% (active) in experiment [3] (setting [7]); 99% (active) in experiment [3] (setting [8]); 99.2% (active) in experiment [3] (at 50.0 µM); 100% (active) in experiment [4] (setting [7]); 99% (active) in experiment [4] (setting [8]); 97.5% (active) in experiment [4] (at 50.0 µM). Moreover, the growth inhibition is 100% (active) in experiment [5] (setting [7]); 99% (active) in experiment [5] (setting [8]); 99.2% (active) in experiment [5] (at 50.0 µM); 100% (active) in experiment [6] (setting [7]); 99% (active) in experiment [6] (setting [8]); 99.2% (active) in experiment [6] (at 50.0 µM).

For `Cn1c2c(c3ccccc31)CCN(CCCN1CCN(c3ccccc3)CC1)C2=O`, the growth inhibition in experiment [1] (setting [7]) is 49%; in experiment [1] (setting [8]), 49%; in experiment [1] (at 50.0 µM), 90.1% (active); in experiment [2] (setting [7]), 43%; in experiment [2] (setting [8]), 43%; in experiment [2] (at 50.0 µM), 89.2% (active). Besides, the growth inhibition in experiment [3] (setting [7]) was 58%; in experiment [3] (setting [8]) it was 58%; in experiment [3] (at 50.0 µM), 90.4% (active); in experiment [4] (setting [7]), 38%; in experiment [4] (setting [8]), 38%; in experiment [4] (at 50.0 µM) it was 91.5% (active). The growth inhibition in experiment [5] (setting [7]) was 51%; in experiment [5] (setting [8]) it was 51%; in experiment [5] (at 50.0 µM), 91.3% (active); in experiment [6] (setting [7]), 41%; in experiment [6] (setting [8]) it was 41%; in experiment [6] (at 50.0 µM), 84.7% (active).

As for `CCN(CC)CCNc1ccc(C)c2sc3c(OC)cccc3c(=O)c12`, the growth inhibition in experiment [1] (setting [7]) is 1%; in experiment [1] (setting [8]), 22%; in experiment [1] (at 50.0 µM), 74.6% (active); in experiment [2] (setting [7]), -1%; in experiment [2] (setting [8]) it was 4%; in experiment [2] (at 50.0 µM) it was 9.75%. In addition, the growth inhibition is -3% in experiment [3] (setting [7]); 22% in experiment [3] (setting [8]); 25.6% in experiment [3] (at 50.0 µM); -2% in experiment [4] (setting [7]); 8% in experiment [4] (setting [8]); -2.4% in experiment [4] (at 50.0 µM). For the same compound, the growth inhibition in experiment [5] (setting [7]) is -1%; in experiment [5] (setting [8]), 11%; in experiment [5] (at 50.0 µM), 23.4%; in experiment [6] (setting [7]), -5%; in experiment [6] (setting [8]), 36%; in experiment [6] (at 50.0 µM), 11.8%.

Take `CCn1cnc2[nH]cc(C#N)c2c1=O`: the growth inhibition was -150% in experiment [1] (setting [7]); 13% in experiment [1] (setting [8]); 7.7% in experiment [1] (at 50.0 µM); -50% in experiment [2] (setting [7]); -40% in experiment [2] (setting [8]); -15.1% in experiment [2] (at 50.0 µM). The growth inhibition in experiment [3] (setting [7]) is -64%; in experiment [3] (setting [8]), -33%; in experiment [3] (at 50.0 µM) it was 5.6%; in experiment [4] (setting [7]) it was -54%; in experiment [4] (setting [8]) it was -46%; in experiment [4] (at 50.0 µM), 34.2%. For the same compound, the growth inhibition is -67% in experiment [5] (setting [7]); -59% in experiment [5] (setting [8]); -19.2% in experiment [5] (at 50.0 µM); -123% in experiment [6] (setting [7]); -86% in experiment [6] (setting [8]); 36.7% in experiment [6] (at 50.0 µM).

Regarding `COc1ccc(CC2=CC(=O)C(=O)C=C2C)cc1`, the growth inhibition is 2% in experiment [1] (setting [7]); 27% in experiment [1] (setting [8]); 47.4% in experiment [1] (at 50.0 µM); 0% in experiment [2] (setting [7]); 29% in experiment [2] (setting [8]); 11.2% in experiment [2] (at 50.0 µM). Besides, the growth inhibition in experiment [3] (setting [7]) is 9%; in experiment [3] (setting [8]), 39%; in experiment [3] (at 50.0 µM), 47%; in experiment [4] (setting [7]) it was 0%; in experiment [4] (setting [8]) it was 4%; in experiment [4] (at 50.0 µM), 11.2%. The growth inhibition in experiment [5] (setting [7]) is -2%; in experiment [5] (setting [8]), 21%; in experiment [5] (at 50.0 µM) it was 38%; in experiment [6] (setting [7]) it was 14%; in experiment [6] (setting [8]), 51%; in experiment [6] (at 50.0 µM), 36.4%.

With `NC(=O)C#CC#CC#CCO`, the growth inhibition in experiment [1] (setting [7]) is 11%; in experiment [1] (setting [8]), 62%; in experiment [1] (at 50.0 µM), 92.8% (active); in experiment [2] (setting [7]), 24%; in experiment [2] (setting [8]), 62%; in experiment [2] (at 50.0 µM) it was 94.8% (active). The growth inhibition in experiment [3] (setting [7]) is 18%; in experiment [3] (setting [8]) it was 78% (active); in experiment [3] (at 50.0 µM), 94% (active); in experiment [4] (setting [7]), 25%; in experiment [4] (setting [8]), 39%; in experiment [4] (at 50.0 µM) it was 91.8% (active). In addition, the growth inhibition was 38% in experiment [5] (setting [7]); 77% (active) in experiment [5] (setting [8]); 93.5% (active) in experiment [5] (at 50.0 µM); 19% in experiment [6] (setting [7]); 67% in experiment [6] (setting [8]); 92.7% (active) in experiment [6] (at 50.0 µM).
